From PubChem
The list is not random: actives were taken first. Their share in the collection is about 10%.
BAZ2B inh = BAZ2B (human) inhibition. Q9UIF8. AlphaScreen BAZ2B-H3K14Ac peptide displacement. Potency, µM (series often up to 114 µM), inactives show at the top dose activity change, negative = inhibition, usual class: inhibitors. hit rate 4.4% among 360,000; also: % is scaled to controls: 0 for no effect and ±100 for the full control effect; nearly all actives have a fitted effect of over 60% in size
Target sequence (Q9UIF8 whole entry, looked up): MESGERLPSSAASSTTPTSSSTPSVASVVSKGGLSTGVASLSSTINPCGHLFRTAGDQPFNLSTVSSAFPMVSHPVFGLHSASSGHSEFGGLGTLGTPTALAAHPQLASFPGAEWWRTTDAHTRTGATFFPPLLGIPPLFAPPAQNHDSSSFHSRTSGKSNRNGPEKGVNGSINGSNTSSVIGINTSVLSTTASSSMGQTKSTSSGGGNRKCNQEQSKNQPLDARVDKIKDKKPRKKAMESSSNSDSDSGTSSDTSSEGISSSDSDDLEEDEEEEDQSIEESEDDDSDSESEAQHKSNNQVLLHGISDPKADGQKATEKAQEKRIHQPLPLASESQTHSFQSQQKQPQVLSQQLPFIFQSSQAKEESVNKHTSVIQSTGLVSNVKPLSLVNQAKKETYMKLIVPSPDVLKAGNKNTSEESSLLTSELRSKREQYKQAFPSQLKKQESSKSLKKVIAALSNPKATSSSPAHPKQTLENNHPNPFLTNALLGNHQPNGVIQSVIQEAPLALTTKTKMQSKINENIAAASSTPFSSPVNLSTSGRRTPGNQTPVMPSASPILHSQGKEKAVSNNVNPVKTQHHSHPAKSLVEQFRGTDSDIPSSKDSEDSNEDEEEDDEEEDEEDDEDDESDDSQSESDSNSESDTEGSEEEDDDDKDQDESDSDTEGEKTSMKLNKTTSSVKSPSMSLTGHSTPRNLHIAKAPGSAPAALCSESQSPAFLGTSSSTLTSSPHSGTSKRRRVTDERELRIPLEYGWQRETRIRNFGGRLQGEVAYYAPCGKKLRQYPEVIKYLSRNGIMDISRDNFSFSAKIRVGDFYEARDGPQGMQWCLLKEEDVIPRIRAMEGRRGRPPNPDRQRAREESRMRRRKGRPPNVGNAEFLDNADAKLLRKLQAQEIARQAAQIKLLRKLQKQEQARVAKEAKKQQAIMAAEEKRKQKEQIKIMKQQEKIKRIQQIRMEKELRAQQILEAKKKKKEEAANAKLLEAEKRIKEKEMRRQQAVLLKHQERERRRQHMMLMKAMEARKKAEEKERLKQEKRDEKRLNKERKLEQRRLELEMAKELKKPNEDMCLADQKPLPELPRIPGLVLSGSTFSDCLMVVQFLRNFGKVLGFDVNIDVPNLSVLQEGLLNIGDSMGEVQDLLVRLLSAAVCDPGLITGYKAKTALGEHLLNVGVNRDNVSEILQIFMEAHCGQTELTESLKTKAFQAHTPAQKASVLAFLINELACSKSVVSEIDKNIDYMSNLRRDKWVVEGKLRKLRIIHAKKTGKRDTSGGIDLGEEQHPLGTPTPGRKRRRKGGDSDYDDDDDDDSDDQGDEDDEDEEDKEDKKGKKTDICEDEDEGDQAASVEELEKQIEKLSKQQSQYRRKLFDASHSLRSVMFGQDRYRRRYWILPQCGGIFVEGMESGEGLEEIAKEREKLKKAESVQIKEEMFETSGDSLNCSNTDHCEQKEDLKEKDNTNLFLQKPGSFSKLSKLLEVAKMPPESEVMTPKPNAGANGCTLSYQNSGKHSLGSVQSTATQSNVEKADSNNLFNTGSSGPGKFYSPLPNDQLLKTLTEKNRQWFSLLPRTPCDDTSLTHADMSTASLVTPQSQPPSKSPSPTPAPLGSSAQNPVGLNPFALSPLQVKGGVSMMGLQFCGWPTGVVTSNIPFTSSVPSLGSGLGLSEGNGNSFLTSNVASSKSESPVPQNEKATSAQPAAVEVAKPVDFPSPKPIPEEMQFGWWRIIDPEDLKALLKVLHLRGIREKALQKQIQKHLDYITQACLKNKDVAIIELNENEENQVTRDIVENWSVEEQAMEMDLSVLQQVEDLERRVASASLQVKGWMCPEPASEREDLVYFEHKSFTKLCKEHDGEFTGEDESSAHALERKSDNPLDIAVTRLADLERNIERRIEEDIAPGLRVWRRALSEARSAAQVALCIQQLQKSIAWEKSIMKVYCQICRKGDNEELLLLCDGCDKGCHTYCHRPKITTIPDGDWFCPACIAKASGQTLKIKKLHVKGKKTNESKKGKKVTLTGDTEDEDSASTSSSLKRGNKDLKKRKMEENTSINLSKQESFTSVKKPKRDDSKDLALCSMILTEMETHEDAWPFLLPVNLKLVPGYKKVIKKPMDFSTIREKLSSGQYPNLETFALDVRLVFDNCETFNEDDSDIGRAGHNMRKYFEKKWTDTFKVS
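AlphaScreen displacement of biotin-H3(5-23)K14Ac peptide (50 nM final) from BAZ2B (50 nM final) in PBS pH 7.4, 0.01% Tween-20; complex preformed 30 min RT, then compounds (top 110 uM) 30 min RT, beads 20 min dark.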
HP1b chromo inh = inhibitors of HP1-beta chromodomain binding to methylated histone tails | P83916 | AlphaScreen HP1-beta / biotin-H3K9me3 peptide binding | Potency, µM (highest dose often 114 µM), inactives show at the top dose activity change, negative = inhibition, usual class: inhibitors | hit rate 0.56% among 390,000 | AID 540317; also: nearly all actives have a fitted effect of over 70% in size
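Compound inhibition of the preformed complex between 50 nM HP1-beta and 50 nM biotinylated H3K9me3 peptide was read by AlphaScreen. Buffer was PBS pH 7.4 with 0.01% Tween-20. Incubations ran 30 min at room temperature, with 10 ug/mL donor/acceptor beads.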
GLS inhibitor = blocks human kidney-isoform glutaminase activity; O94925; hit rate 0.21% among 410,000; Potency, µM (doses to about 45.5 µM), inactives show at the top dose activity change, negative = inhibition, usual class: inhibitors; GLS enzymatic activity, qHTS titration; also: % is scaled to controls: 0 for no effect and ±100 for the full control effect
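Enzyme dispensed in phosphate buffer (45 mM, pH 8.2, 0.02% Tween-20), compounds pinned in, then 1 mM L-glutamine solution and the glutamate oxidase–HRP–Amplex Red mix added; fluorescence read immediately and again after 30 min at room temperature.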
G9a inh = inhibitors of human histone lysine methyltransferase G9a. hit rate 8.8% among 350,000. Potency, µM (doses to about 102 µM), inactives show at the top dose activity, negative = inhibition, most hits filed as inhibitors. G9a H3K9 monomethylation, AlphaScreen, 2 h. AID 504332; also: % is scaled to controls: 0 for no effect and ±100 for the full control effect; nearly all actives have a fitted effect of over 75% in size
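G9a (20 nM) preincubated 15 min RT with compounds, then 500 nM biotinylated H3K9 peptide and 20 uM SAM added; 2 h RT reaction. Monomethyl-H3K9 product detected by AlphaScreen with anti-H3K9me1 antibody, streptavidin donor and anti-rabbit IgG acceptor beads.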
JMJD2A Tudor = blocks the human JMJD2A Tudor domain; Potency, µM (titrated, usually from 114 µM), for the others: at the highest dose activity change, negative = inhibition, hits mostly inhibitors; AID 504339; hit rate 4.4% among 390,000; AlphaScreen JMJD2A-Tudor / H3K4me3 peptide binding; also: % is scaled to controls: 0 for no effect and ±100 for the full control effect; nearly all actives have a fitted effect of over 50% in size
An asterisk follows results filed as active; ? = inconclusive; · = no result shown; [ ] = dose if it differs, or a comment. Calls follow the shape of the dose curve; as a rule, active = well fitted curve in the direction sought with a large enough effect; inconclusive = small, poorly fitted or top-dose-only effect, or another doubt; inactive = no such curve, though single readings can be large; an effect the other way counts as inactive or inconclusive. Potency is read from the fitted curve at half-maximal effect.

SMILES	BAZ2B inh	HP1b chromo inh	GLS inhibitor	G9a inh	JMJD2A Tudor
CSc1ccccc1C(=O)Nc1c(C)cccc1C	-12%	28%	-11%	28µM*	-4%
CC=Cc1cc(OC)c2c(c1)C(C)C(c1ccc(O)c(OC)c1)O2 (centres undefined)	·	-20%	8.9µM*	·	?
COc1ccccc1NC(=O)C1=C(C)Nc2nnnn2C1c1ccccc1OC (centres undefined)	2%	34%	19%	-21%[12.7 µM]	-15%
COc1cccc(CNC(=O)Cc2csc(NC(=O)Nc3ccccc3OC)n2)c1	-33%	16%	7%	?	-26%
COCCn1c(SCC(=O)Nc2cccc(S(N)(=O)=O)c2)nc2cc(Cl)ccc2c1=O	-3%	-17%	?	3%	20µM*
C=CCn1c(SCC(=O)Nc2ccc3c(c2)OCCO3)nc2cc(C(=O)O)ccc2c1=O	8%	23%	-1%	?	-23%
Cc1cc(C)c(S(=O)(=O)N(CC(=O)O)CC(=O)O)c(C)c1	14%	13%	·	22µM*	?
O=C1NN(c2cccc(Br)c2)C(=O)/C1=C/c1ccc(-c2cc([N+](=O)[O-])ccc2O)o1	2.2µM*	?	-14%	-156%[59 µM]	?
Cc1ccc(-c2nc3ncccn3c2Nc2ccccc2C)o1	-26%	22%	9%	?	-14%
COCCNc1nnc(SCC(=O)NNC(=O)c2ccc([N+](=O)[O-])cc2)s1	9%	35%	16%	35µM*	-4%
CCOC(=O)c1c[nH]c(=S)n1C	-22%	-15%	-9%	22µM*	32µM*
O=C(Oc1ccccc1)N1CCC2(CC1)CCN(c1ccccn1)CC2	·	·	·	-8%[12.7 µM]	·
Cc1ccc(-c2c(C(=O)N3CCN(c4cc(Cl)ccc4C)CC3)oc(=O)c3ccccc23)cc1	·	7%	-9%	-5%[59 µM]	-19%
COc1cc(NS(=O)(=O)c2ccc(N/C=C(\C=O)c3nc4ccccc4o3)cc2)nc(OC)n1	79µM*	6%	-3%	35µM*	79µM*
Nc1ccc(N2CCN(C(=O)c3cccs3)CC2)cc1	?	-14%	10%	1.4µM*	-7%
COc1ccc(N2CCN(CCCNC(=O)c3cc(Nc4ccccc4OC)nc4ccccc34)CC2)cc1	10µM*	?	31%	10µM*	35µM*
Cc1cccc(NC(=O)C(C)Oc2ccc(C)nc2[N+](=O)[O-])c1 (centres undefined)	·	20%	6%	·	-16%
COc1ccc(O)c(-c2nc3ccccc3c(=O)n2Cc2ccccc2)c1	·	·	·	·	79µM*
CCC(C)Sc1ccc([C@@H]2[C@@H]3C(=O)N(C)C(=O)[C@@H]3[C@]3(C(=O)OC)CCCCN23)cc1 (some centres undefined)	-7%	39%	-6%	-4%[2.33 µM]	-2%
C=CCNc1ncnc2c1ncn2[C@H]1CN(C2CCCC2)C[C@@H](CO)O1	·	·	0%	·	·
COc1ccc(CCNCc2cc(C)n(-c3ccc(OC)cc3)c2C)cc1	28µM*	?	-22%	-11%[2.33 µM]	20µM*
CCOC(=O)c1c(C)[nH]c(C2=NNC(=NC3CC3)SC2)c1C	-32%	?	13%	18µM*	?
N#C/C(=N/Nc1ccccc1[N+](=O)[O-])C(N)=S	-18%	12%	12%	1.1µM*	-22%
O=S(=O)(CC(CN1CCCCC1)N1CCCCC1)c1ccccc1 (centres undefined)	-17%	43%	1%	-1%	-19%
O=C(NCCNc1ccc(Cl)cc1[N+](=O)[O-])c1cccnc1	-30%	-6%	0%	?	-21%
SMILES	BAZ2B inh	HP1b chromo inh	GLS inhibitor	G9a inh	JMJD2A Tudor
CCC(=O)c1ccc(OCC(=O)O)c(OC)c1	1%	49%	-9%	79µM*	0%
O=C(CSc1ccc(-c2ccccn2)nn1)N1CCCC1	7.1µM*	-13%	?	3.5µM*	3.2µM*
FC(F)(F)c1cnc(C(c2ccccn2)c2ncn[nH]2)c(Cl)c1 (centres undefined)	2.5µM*	28%	-8%	44%	16µM*
COC(=O)c1ccc(C(=O)O)nc1	18µM*	?	4%	·	13µM*
FC(F)(F)c1ccccc1-c1nccc(N2CCNCC2)n1	·	·	·	-34%[0.501 µM]	·
CCOC(=O)c1cccnc1SCc1cc(=O)n2ccccc2n1	0%	21%	7%	-30%	-2%
CCOC(=O)SC1=N/C(=C\c2ccc(N(C)C)cc2)C(=O)S1	13µM*	35µM*	16%	10µM*	20µM*
Cc1ccc(NC(=O)C2CCCN2S(=O)(=O)c2cccc3cccnc23)cc1C (centres undefined)	-2%	28%	4%	-3%[59 µM]	-11%
Cc1nn(-c2nnc(NC3CCCCC3)nn2)c(C)c1Br	14µM*	?	4%	22µM*	45µM*
CC(C)C(NC(N)=O)C(=O)NC1CCCCC1 (centres undefined)	8%	·	·	13%	·
CCOC(=O)c1c(C)oc2ccc(N(C(=O)Oc3ccccc3)S(=O)(=O)c3ccc(CC)cc3)cc12	2%	30%	0%	-39%[59 µM]	-13%
Cc1ccc2c(c1)c(/C=C/c1cc[n+](C)cc1)c(C)n2C	-15%	8%	1%	45µM*	?
COC(=O)c1sc(-c2ccc(C(C)(C)C)cc2)cc1NC(=O)c1ccccc1C(=O)O	79µM*	54%	-4%	-50%	-26%
c1ccc(C(c2ccccc2)N2CC3(CCNCC3)C2)cc1	·	·	·	-2%[12.7 µM]	·
CCN(c1cc(C)cc(C)c1)S(=O)(=O)c1nnc(NC(=O)c2cccc(F)c2)s1	-19%	34%	8%	-7%[59 µM]	-12%
COc1cc(/C=N/NC(=S)Nc2cccc(S(=O)(=O)N(C)C)c2)ccc1O	-38%	-21%	10µM*	-1%[59 µM]	?
Cc1cc(C)c(C)c(C(=O)CSc2nnc(-c3ccc4[nH]c(C)c(C)c4c3)o2)c1C	13%	28%	4%	25µM*	-15%
COc1cccc(N2CCN(c3ncnc4c3[nH]c3ccc(F)cc34)CC2C)c1 (centres undefined)	?	?	11%	18µM*	?
Cc1nnc(SC(C)C(=O)Nc2ccc(N3CCOCC3)cc2)n1Cc1ccccc1 (centres undefined)	0%	13%	18%	71µM*	-10%
COc1cc(/C=N/N2CCN(Cc3ccc(Cl)cc3)CC2)cc(Br)c1O	50µM*	-21%	5%	2%[0.501 µM]	45µM*
Cc1cc(SCC(=O)N/N=C/c2ccc(O)cc2O)nc2ccccc12	-30%	13%	18%	7%	?
Cc1nn(Cc2ccc(C(=O)N3c4ccc(F)cc4CCC3C)o2)c(C)c1Br (centres undefined)	-26%	25%	-2%	50µM*	-26%
c1ccc2c(c1)CCC[C@@H]2C1=NCCN1	·	·	-2%	3%[12.7 µM]	·
Cc1cc(NC(=O)Nc2ccc(F)c(Cl)c2)no1	-1%	15%	2%	8%[59 µM]	-10%
CCOc1ccccc1CN1CCNC(=O)C1CC(=O)NCc1nc(C)cs1 (centres undefined)	-25%	48%	2%	?	-23%
CCCc1cc(=O)[nH]c(SCC(=O)N2c3ccccc3CC2C)n1 (centres undefined)	·	26%	-1%	·	-5%
c1ccc(-c2ccc(-c3cnc4n3CCCCC4)cc2)cc1	50µM*	-43%	-15%	18µM*	56µM*
COc1ccc(Nc2nc(C#N)nc(NC3CCCC3)n2)cc1	·	·	·	·	-29%
